Source: PubChem BioAssay AID2314 (National Center for Advancing Translational Sciences (NCATS), 2010)
In all, about 300,000 compounds went through this assay and about 37,000 (12%) were called active. Only a selection was taken, and actives are over-represented in it overall. Unmarked numbers belong to inactive results. Cut-off read from the data, not from the text of the source: active = max response mostly above about 13% (no sharp cut-off); inactive = mostly below about 14%.

Test: Cycloheximide Counterscreen for Small Molecule Inhibitors of Shiga Toxin; note: read at 38.3 µM for the half of the compounds with a filed dose; 0% is about no effect
Conditions: cell reporter, cycloheximide protein synthesis inhibition counterscreen; active compounds read high

Row | SMILES | max response
1 | COC(=O)c1ccccc1NC(=O)C1CCN(C(=O)N2CCOc3ccccc32)CC1 | 0.401%
2 | O=C(C1CCN(S(=O)(=O)c2ccc(Br)s2)CC1)N1CCN(C2CCCCC2)CC1 | 3.94%
3 | CN(C)c1ccc(/C=C/C(=O)c2ccc(C(C)(C)C)cc2)cc1[N+](=O)[O-] | 9.22%
4 | c1ccc2c(c1)C(=NC1CCCCC1)NC2=NC1CCCCC1 | -4.35%
5 | NC(=O)COc1ccc(NC(=O)c2ccccc2-c2ccccc2)cc1 | -2.28%
6 | O=C(C1CCCO1)N1CCN(C(=S)Nc2cccc(Cl)c2)CC1 (stereo unspecified) | 2.71%
7 | COc1ccccc1OCc1ccc(C(=O)NC(C)c2ccccc2)o1 (stereo unspecified) | -0.796%
8 | Cc1ccc(-n2c(Cc3cccs3)nnc2SCC(=O)OC(C)C)cc1 | 18.3%
9 | CC(=O)OCC(NC(=O)C(Cc1ccccc1)NC(=O)OC(C)(C)C)C1OC(n2ccc(=O)[nH]c2=O)C(OC(C)=O)C1OC(C)=O (stereo unspecified) | 10.7%
10 | CC1CCCCN1C(=O)Cn1c(=O)oc2cc(S(=O)(=O)N3CCCCC3)ccc21 (stereo unspecified) | -1.34%
11 | CC(C)C(OC(=O)c1cccs1)C(=O)NC1CCCCC1 (stereo unspecified) | -1.99%
12 | CCSc1nnc(NC(=O)c2ccc(C)cc2)s1 | 32.4% (active)
13 | COc1ccc2[nH]c(=O)c(CN(Cc3cccnc3)S(=O)(=O)c3ccccc3F)cc2c1 | -2.1%
14 | Cc1ccc(/C([O-])=C(/C(=S)NCc2ccco2)[n+]2ccccc2)cc1[N+](=O)[O-] | -1.29%
15 | Cc1ccc(C2CCN(C(=S)Nc3cccc(Cl)c3)C2)cc1 (stereo unspecified) | 23.2% (active)
16 | O=C(O)CCCN1C(=O)c2ccccc2Sc2ncccc21 | -1.01%
17 | Cc1ccc(C(=O)Nc2ccc3c(c2)OCO3)cc1S(=O)(=O)N1CCCCC1 | 19.6% (active)
18 | Cc1ccc(Cl)c(NC(=O)CN2CCN(C=O)CC2)c1 | 5.32%
19 | COc1ccc(NC(=O)NCCN2CCN(c3ccc(C)cc3)CC2)c(Cl)c1 | -1.67%
20 | O=C(N/N=C1\CCSC1)c1cc(Cl)ccc1O | 18.7% (active)
21 | CC(c1ccco1)N(C(=O)c1ccc(S(=O)(=O)N2CCCCC2)cc1)c1ccccn1 (stereo unspecified) | 15.1% (active)
22 | CN(CC(=O)NCc1ccncc1)S(=O)(=O)c1ccc(Br)cc1 | -0.724%
23 | CCC(=O)OCCNc1nc(-c2ccccc2)nc2ccccc12 | 1.39%

Row | SMILES | max response
24 | O=C1/C(=C/c2cccs2)CCC1C1CCCC1 (stereo unspecified) | 29.4% (active)
25 | O=C(CN1C(=O)c2ccccc2C1=O)NCc1ccc(C(=O)O)cc1 | -4.14%
26 | CC(C)(C)NC(=O)CSc1nnc(NC(=O)CCc2ccccc2)s1 | -0.182%
27 | O=C(CCc1ccccc1)NNc1ccc(F)cc1 | -0.637%
28 | CCN(CC)C(=O)Oc1ccc(OC(=O)N(CC)CC)cc1 | 19%
29 | Cc1[nH]n(-c2ccccc2)c(=O)c1/C=N/NC(=O)c1ccoc1C | 55% (active)
30 | CN(Cc1ccccc1)C(=O)c1ccc(COc2ccccc2)cc1 | 7.81%
31 | O=C(CCc1ccc(S(=O)(=O)NC2CCCCC2)cc1)NCc1ccccc1 | -1.16%
32 | O=C1c2ccccc2S(=O)(=O)N1Cc1c(F)cccc1Cl | -0.645%
33 | COc1ccc(OCC(=O)N2CCN(C(=O)COc3ccccc3)CC2)cc1 | -5.08%
34 | Cc1ccccc1CN(c1ccc(C(=O)NCC2CCCO2)cc1)S(C)(=O)=O (stereo unspecified) | -5.23%
35 | COc1ccc(NC(=O)CS(=O)(=O)c2ccccc2)cc1 | 26.3% (active)
36 | CCOc1ccc(C(C(=O)NC2CCCC2)N(C(=O)c2snc(C(N)=O)c2N)C2CCCC2)cc1 (stereo unspecified) | -3%
37 | CN(c1ccccc1)S(=O)(=O)c1ccc2[nH]c(=O)[nH]c2c1 | -2.46%
38 | Cc1cnc(C)c(N2CCN(C(=O)C3CCC(=O)N(CCc4cccc(F)c4)C3)CC2)n1 (stereo unspecified) | -0.816%
39 | Cc1ccc2sc(NNC(=O)c3ccc4c(c3)OCCO4)nc2c1C | 5.17%
40 | Cc1nnc2sc(-c3ccco3)nn12 | -2.36%
41 | O=C(c1cc(-c2ccc(F)cc2)on1)N1CCN(c2ccc(F)cc2)CC1 | -2.49%
42 | O=C1CSC(c2ccccc2)N1c1nc(-c2ccc(Cl)cc2Cl)cs1 (stereo unspecified) | -1.24%
43 | CC(c1ccccc1)(c1ccccc1)c1ccncc1 | -5.73%
44 | Cc1ccc(C)c(NC(=O)c2ccc3nccnc3c2)c1 | 5.91%
45 | COc1ccc(NC(=O)NNC(=O)COc2cc(C)c(Cl)c(C)c2)c(OC)c1 | 0.264%
46 | COc1ccc(-c2c3c(=O)n(C)c(=O)n(C)c3cn2NC(C)=O)cc1 | -6.45%
